Test results taken from PubChem BioAssay (NCI).
The panel holds about 79,000 compounds, 15% with a hit somewhere; the sample as a whole holds those more often. Calls of active or inactive are those of the source. Cut-off read from the data, not from the text of the source: active = growth inhibition above about 70%; inactive = the rest.

How the values were obtained:
[1] = NCI Yeast Anticancer Drug Screen. Data for the rad52 strain (AID 147);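 note: 0% = growth of vehicle-treated control cultures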; details: S. cerevisiae rad52 mutant growth inhibition, hits give high values
Summary of the method: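 Here a repair-compromised yeast strain receives each compound; its growth is then quantified and normalised to vehicle-only controls.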

[2] = NCI Yeast Anticancer Drug Screen. Data for the wt1 strain (AID 149);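 note: 0% = growth of vehicle-treated wt1 cultures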; details: S. cerevisiae wt1 strain (SPY 50644) growth inhibition, hits give high values
Summary of the method: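 Measured: growth of wt1 yeast under compound versus vehicle treatment, reported as inhibition.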

[3] = NCI Yeast Anticancer Drug Screen. Data for the rad50EPP+ strain (AID 151);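 note: 0% = growth of vehicle-treated control cultures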; details: S. cerevisiae rad50 mutant strain, hits give high values
Summary of the method: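 Read-out is yeast growth inhibition relative to vehicle; cells used were the rad50EPP+ strain.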

[4] = NCI Yeast Anticancer Drug Screen. Data for the mgt1 strain (AID 153); details: S. cerevisiae mgt1 mutant growth inhibition, hits give high values
Summary of the method: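 Measured: inhibition of mgt1 yeast growth by compound, normalized to vehicle-treated cultures.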

[5] = NCI Yeast Anticancer Drug Screen. Data for the rad50 strain (AID 155);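 note: 0% = growth of vehicle-only cultures of the same strain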; details: S. cerevisiae rad50 strain growth inhibition, hits give high values
Summary of the method: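 Growth of the mutant yeast was measured after compound exposure and referenced to vehicle-treated cultures.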

[6] = NCI Yeast Anticancer Drug Screen. Data for the mec2-1 strain (AID 157); details: S. cerevisiae mec2-1 strain, hits give high values
Summary of the method: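 Using mec2-1 yeast: add compound, measure growth, express inhibition versus vehicle-treated cultures.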

[7] = NCI Yeast Anticancer Drug Screen. Data for the rad14 strain (AID 159);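 note: 0% = growth of vehicle-treated control cultures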; details: S. cerevisiae rad14 strain growth inhibition, hits give high values
Summary of the method: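 Here, inhibition of yeast growth was measured after compound exposure, using a strain with a genetic defect in DNA damage repair and vehicle-treated cultures as the reference.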

[8] = NCI Yeast Anticancer Drug Screen. Data for the sgs1 mgt1 strain (AID 161);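 note: 0% = growth of cultures given vehicle only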; details: S. cerevisiae sgs1 mgt1 strain, hits give high values
Summary of the method: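 Yeast cells carrying a defined DNA-repair defect were exposed to test compounds. Growth inhibition was measured relative to vehicle-treated controls.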

[9] = NCI Yeast Anticancer Drug Screen. Data for the CLN2oe strain (AID 163);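 note: 0% = growth of vehicle-only control cultures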; details: S. cerevisiae CLN2oe strain, hits give high values
Summary of the method: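 Whole-cell yeast growth assay. A strain engineered for altered cell-cycle control received compound, and inhibition relative to vehicle-treated cultures was recorded.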

[10] = NCI Yeast Anticancer Drug Screen. Data for the cln2 rad14 strain (AID 165);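 note: 0% = growth equal to vehicle treated cultures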; details: S. cerevisiae cln2 rad14 strain, hits give high values
Summary of the method: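 Yeast strain cln2 rad14, bearing defects in cell cycle control and DNA repair, serves as the test system; values reflect growth inhibition compared with vehicle.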

[11] = NCI Yeast Anticancer Drug Screen. Data for the wt2 strain (AID 169);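 note: 0% = growth of vehicle-treated yeast cultures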; details: S. cerevisiae wt2 strain growth inhibition, hits give high values
Summary of the method: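 Treated yeast vs. vehicle-treated yeast: growth inhibition determined.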

[12] = NCI Yeast Anticancer Drug Screen. Data for the mlh1 strain (AID 171);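 note: 0% = growth of vehicle-treated control cultures of the same strain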; details: S. cerevisiae mlh1 strain growth inhibition, hits give high values
Summary of the method: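 A yeast strain with a defined genetic lesion serves as the test organism. Cultures receive compound or vehicle, and growth is measured.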

[13] = NCI Yeast Anticancer Drug Screen. Data for the sgs1 strain (AID 173);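 note: 0% = growth of vehicle-only control cultures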; details: S. cerevisiae sgs1 mutant, hits give high values
Summary of the method: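 A genetically defined yeast mutant is incubated with the test compound, and its growth is compared to that of the same strain given vehicle.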

[14] = NCI Yeast Anticancer Drug Screen. Data for the mlh1 rad18 strain (AID 175); details: S. cerevisiae mlh1 rad18 strain growth inhibition, hits give high values
Summary of the method: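 Steps: expose repair-defective yeast to compound; measure growth; express inhibition against vehicle-treated controls.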

[15] = NCI Yeast Anticancer Drug Screen. Data for the rad18 strain (AID 177); details: S. cerevisiae rad18 mutant growth inhibition, hits give high values
Summary of the method: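 Measured value is growth inhibition of a yeast strain bearing a DNA repair alteration, referenced to vehicle-treated cells.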

[16] = at 5.0 µM (retest, dose inferred, filed as 0.5)
[17] = at 50.0 µM (retest, dose inferred, filed as 5.0)

Measured: growth inhibition

O=Cc1ccccc1C=O
inactive: [1]; at 1.2 µM -13% | [1]; at 3.7 µM -11% | [1]; at 11.0 µM -7% | [1]; at 33.0 µM 4% | [2]; at 1.2 µM -35% | [2]; at 3.7 µM -31% | [2]; at 11.0 µM -17% | [2]; at 33.0 µM 0% | [3]; at 1.2 µM -8% | [3]; at 3.7 µM -13% | [3]; at 11.0 µM -2% | [3]; at 33.0 µM 6% | [3]; at 100.0 µM 34% | [4]; at 1.2 µM 4% | [4]; at 3.7 µM 9% | [4]; at 11.0 µM 20% | [4]; at 33.0 µM 36% | [5]; at 1.2 µM 14% | [5]; at 3.7 µM 12% | [5]; [16] -6% | [5]; at 11.0 µM 19% | [5]; at 33.0 µM 28% | [5]; [17] 16% | [5]; at 50.0 µM 44.6% | [6]; at 1.2 µM -17% | [6]; at 3.7 µM -22% | [6]; [16] -8% | [6]; at 11.0 µM -12% | [6]; at 33.0 µM 32% | [6]; [17] 32% | [7]; at 1.2 µM -17% | [7]; at 3.7 µM -12% | [7]; at 11.0 µM -8% | [7]; at 33.0 µM 23% | [8]; [16] -3% | [8]; [17] 43% | [8]; at 50.0 µM 40.3% | [9]; at 1.2 µM 4% | [9]; at 3.7 µM 7% | [9]; at 11.0 µM 3% | [9]; at 33.0 µM 22% | [10]; [16] 5% | [10]; at 50.0 µM 13.6% | [11]; at 1.2 µM -20% | [11]; at 3.7 µM -26% | [11]; at 11.0 µM -15% | [11]; at 33.0 µM -35% | [12]; at 1.2 µM -6% | [12]; at 3.7 µM -5% | [12]; at 11.0 µM 1% | [12]; at 33.0 µM 36% | [13]; at 1.2 µM -19% | [13]; at 3.7 µM -25% | [13]; at 11.0 µM -15% | [13]; at 33.0 µM 2% | [14]; [16] -23% | [14]; [17] 48% | [15]; at 1.2 µM -4% | [15]; at 3.7 µM -5% | [15]; at 11.0 µM 0% | [15]; at 33.0 µM 26%
active: [1]; at 100.0 µM 73% | [2]; at 100.0 µM 90% | [4]; at 100.0 µM 91% | [5]; at 100.0 µM 89% | [6]; at 50.0 µM 80.5% | [6]; at 100.0 µM 90% | [7]; at 100.0 µM 86% | [9]; at 100.0 µM 85% | [10]; [17] 74% | [11]; at 100.0 µM 86% | [12]; at 100.0 µM 84% | [13]; at 100.0 µM 72% | [14]; at 50.0 µM 82% | [15]; at 100.0 µM 88%
